Data reported in the supplement of paper PMC11732987, “Enantioselective OTUD7B fragment discovery through chemoproteomics screening and high-throughput optimisation” (Communications Chemistry, 2025).

Assays:
Test in all cases: log2 ratio of Biotin-Ahx-Ub-VS probe labelling (fragment/DMSO); higher = less target engagement (more negative = stronger competition), active = hit call of the paper (q ≤ 0.05, log2 ratio ≤ -1)
Conditions in all cases: compound concentration: 200 uM; treatment time: 3 h
ALG13 = biological target: T1, ALG13 (UniProt Q9NP73)
T1 sequence (whole entry): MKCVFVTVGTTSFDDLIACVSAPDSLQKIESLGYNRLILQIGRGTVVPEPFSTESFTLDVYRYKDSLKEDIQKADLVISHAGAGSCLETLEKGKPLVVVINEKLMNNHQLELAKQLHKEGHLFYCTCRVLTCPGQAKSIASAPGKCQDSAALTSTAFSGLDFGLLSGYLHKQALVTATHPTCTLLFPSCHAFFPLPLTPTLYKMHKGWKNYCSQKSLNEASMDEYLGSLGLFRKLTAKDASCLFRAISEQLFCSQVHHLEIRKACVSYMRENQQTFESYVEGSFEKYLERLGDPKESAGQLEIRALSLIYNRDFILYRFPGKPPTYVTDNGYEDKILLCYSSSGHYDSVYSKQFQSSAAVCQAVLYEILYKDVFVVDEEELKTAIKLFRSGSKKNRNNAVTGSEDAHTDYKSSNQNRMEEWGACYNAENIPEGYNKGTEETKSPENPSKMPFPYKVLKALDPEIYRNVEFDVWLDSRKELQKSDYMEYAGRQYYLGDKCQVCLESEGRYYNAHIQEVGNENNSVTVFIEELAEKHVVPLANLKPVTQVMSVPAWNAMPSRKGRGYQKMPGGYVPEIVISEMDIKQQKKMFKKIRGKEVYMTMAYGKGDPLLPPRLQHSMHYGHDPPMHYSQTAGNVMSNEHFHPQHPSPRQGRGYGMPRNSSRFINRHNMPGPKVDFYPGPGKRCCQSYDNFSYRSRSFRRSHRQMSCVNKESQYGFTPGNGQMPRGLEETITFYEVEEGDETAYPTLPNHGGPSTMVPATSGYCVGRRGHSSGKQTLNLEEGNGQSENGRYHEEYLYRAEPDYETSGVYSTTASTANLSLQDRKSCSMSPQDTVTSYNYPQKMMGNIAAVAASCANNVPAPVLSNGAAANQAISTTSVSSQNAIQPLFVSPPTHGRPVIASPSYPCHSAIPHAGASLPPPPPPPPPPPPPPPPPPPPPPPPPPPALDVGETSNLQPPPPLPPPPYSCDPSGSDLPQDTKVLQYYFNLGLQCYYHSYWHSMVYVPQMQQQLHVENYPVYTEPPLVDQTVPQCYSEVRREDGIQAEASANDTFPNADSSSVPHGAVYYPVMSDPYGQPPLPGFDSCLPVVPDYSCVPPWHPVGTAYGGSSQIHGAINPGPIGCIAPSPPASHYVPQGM
Procedure, shortened: (§1)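 Fragment (200 µM) or vehicle was incubated for 3 h with triplicate HEK293T lysate samples of 495 µg, which were then treated with Biotin-Ahx-Ub-VS at 0.5 µM final for 1 h. Labelled DUBs were enriched on NeutrAvidin, digested with LysC and trypsin, and analysed by diaPASEF LC-MS/MS. Values are average log2 fragment/vehicle ratios from an unpaired t-test on global-median-normalised Spectronaut label-free quantities, using proteins with ≥2 unique peptides.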

ATXN3 = ATXN3 (UniProt P54252)
Procedure, shortened: as §1

BAP1 = biological target: T2, BAP1 (UniProt Q92560)
T2 sequence (whole entry): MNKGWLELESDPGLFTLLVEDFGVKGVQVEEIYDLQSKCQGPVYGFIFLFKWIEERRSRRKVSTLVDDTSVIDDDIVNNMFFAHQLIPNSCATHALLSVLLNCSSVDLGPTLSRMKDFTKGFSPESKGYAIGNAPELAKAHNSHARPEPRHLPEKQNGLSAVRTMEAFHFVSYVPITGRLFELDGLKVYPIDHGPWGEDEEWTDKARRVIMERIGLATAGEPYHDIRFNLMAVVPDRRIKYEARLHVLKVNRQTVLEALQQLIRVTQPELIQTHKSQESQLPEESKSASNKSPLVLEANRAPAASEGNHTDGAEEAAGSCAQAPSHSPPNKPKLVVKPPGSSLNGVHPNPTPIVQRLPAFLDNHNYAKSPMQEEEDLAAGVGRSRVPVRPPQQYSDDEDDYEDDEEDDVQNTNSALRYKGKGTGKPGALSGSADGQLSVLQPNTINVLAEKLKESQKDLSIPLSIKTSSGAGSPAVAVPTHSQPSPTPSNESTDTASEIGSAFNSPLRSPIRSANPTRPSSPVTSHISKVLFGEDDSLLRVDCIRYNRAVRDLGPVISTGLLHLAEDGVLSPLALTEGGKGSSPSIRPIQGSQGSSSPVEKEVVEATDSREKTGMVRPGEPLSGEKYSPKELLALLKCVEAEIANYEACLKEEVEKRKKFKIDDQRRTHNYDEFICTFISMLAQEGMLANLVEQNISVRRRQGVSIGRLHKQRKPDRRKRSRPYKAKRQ
Procedure, shortened: as §1

EIF3F = EIF3F (UniProt O00303)
Procedure, shortened: as §1

EIF3H = EIF3H (UniProt O15372)
Procedure, shortened: as §1

FAM105A = biological target: T3, FAM105A (UniProt Q9NUU6)
T3 sequence (whole entry): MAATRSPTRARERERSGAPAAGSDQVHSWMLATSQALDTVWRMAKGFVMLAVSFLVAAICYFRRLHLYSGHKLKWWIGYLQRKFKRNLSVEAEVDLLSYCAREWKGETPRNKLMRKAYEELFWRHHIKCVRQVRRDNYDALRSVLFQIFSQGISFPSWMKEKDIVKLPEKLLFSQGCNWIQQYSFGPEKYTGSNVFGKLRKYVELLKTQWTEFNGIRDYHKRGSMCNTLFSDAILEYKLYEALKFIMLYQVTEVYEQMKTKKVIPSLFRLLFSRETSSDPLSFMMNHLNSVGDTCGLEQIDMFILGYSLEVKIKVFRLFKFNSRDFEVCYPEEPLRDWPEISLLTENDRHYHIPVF
Procedure, shortened: as §1

OTUB1 = OTUB1 (UniProt Q96FW1)
Procedure, shortened: as §1

OTUD4 = biological target: T4, OTUD4 (UniProt Q01804)
T4 sequence (whole entry): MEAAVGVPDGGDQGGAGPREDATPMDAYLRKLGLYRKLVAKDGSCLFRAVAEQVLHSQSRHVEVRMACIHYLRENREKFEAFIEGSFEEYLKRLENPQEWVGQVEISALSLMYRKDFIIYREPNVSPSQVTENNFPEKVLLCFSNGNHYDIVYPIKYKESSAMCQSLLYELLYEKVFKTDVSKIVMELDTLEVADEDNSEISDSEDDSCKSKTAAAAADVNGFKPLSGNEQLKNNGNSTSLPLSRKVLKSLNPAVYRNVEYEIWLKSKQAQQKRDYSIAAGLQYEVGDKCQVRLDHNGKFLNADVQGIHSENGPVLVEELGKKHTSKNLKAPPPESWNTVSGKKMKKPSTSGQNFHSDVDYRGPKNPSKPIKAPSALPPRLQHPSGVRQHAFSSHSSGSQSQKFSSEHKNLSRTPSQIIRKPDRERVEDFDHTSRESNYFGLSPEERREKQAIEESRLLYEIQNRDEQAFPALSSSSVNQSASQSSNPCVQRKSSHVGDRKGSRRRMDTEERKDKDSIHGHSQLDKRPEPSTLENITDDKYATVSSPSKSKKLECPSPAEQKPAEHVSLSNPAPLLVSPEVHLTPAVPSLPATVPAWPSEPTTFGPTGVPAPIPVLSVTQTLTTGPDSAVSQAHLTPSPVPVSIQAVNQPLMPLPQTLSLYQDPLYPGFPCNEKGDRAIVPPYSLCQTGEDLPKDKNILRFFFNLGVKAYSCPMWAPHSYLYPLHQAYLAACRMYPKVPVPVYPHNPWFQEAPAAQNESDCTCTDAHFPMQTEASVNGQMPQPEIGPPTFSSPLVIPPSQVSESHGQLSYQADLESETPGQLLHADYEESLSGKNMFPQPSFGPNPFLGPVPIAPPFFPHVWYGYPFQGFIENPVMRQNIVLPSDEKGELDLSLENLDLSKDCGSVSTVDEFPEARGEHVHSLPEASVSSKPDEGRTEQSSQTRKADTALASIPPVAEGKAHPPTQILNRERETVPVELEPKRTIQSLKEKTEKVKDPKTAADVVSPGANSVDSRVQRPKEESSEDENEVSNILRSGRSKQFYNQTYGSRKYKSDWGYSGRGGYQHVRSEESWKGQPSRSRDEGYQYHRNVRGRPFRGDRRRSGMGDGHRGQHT
Procedure, shortened: as §1

OTUD5 = biological target: T5, OTUD5 (UniProt Q96G74)
T5 sequence (whole entry): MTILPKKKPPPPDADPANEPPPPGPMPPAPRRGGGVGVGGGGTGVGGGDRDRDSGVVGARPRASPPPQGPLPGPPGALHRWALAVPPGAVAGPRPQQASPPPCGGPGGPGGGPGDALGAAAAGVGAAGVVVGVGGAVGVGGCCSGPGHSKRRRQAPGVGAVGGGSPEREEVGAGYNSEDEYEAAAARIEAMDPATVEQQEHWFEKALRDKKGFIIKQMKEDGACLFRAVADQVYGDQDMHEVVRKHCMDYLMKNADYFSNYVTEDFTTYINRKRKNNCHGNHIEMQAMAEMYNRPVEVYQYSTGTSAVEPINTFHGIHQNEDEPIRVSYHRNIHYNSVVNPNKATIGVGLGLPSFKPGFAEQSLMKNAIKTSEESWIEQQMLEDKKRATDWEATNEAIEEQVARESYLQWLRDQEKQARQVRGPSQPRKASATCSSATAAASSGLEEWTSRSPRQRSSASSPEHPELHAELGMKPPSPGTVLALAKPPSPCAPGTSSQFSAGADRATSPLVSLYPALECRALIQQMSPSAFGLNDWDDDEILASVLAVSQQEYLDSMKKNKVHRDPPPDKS
Procedure, shortened: as §1

Measured: log2 ratio of Biotin-Ahx-Ub-VS probe labelling

Sequence of EIF3F (O00303 whole entry): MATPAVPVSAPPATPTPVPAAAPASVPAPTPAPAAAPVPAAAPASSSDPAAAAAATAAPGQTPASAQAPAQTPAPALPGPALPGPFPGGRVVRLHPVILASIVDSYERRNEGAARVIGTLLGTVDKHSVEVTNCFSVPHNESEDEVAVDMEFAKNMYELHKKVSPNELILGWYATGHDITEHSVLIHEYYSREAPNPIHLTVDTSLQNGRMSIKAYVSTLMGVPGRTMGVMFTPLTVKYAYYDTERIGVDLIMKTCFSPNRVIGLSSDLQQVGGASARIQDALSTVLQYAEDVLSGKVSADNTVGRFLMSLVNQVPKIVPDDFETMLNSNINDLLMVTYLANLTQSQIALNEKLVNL
Sequence of EIF3H (O15372 whole entry): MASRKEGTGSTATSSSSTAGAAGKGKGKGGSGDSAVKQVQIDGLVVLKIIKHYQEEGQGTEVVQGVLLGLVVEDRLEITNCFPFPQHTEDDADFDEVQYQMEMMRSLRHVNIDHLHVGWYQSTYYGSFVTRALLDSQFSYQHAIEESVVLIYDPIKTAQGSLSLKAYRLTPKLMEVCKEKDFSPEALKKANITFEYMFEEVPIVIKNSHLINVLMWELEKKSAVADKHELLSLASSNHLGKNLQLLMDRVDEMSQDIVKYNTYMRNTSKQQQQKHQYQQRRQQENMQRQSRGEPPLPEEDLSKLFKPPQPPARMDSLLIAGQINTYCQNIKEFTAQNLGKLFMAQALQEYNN
Sequence of ATXN3 (P54252 whole entry): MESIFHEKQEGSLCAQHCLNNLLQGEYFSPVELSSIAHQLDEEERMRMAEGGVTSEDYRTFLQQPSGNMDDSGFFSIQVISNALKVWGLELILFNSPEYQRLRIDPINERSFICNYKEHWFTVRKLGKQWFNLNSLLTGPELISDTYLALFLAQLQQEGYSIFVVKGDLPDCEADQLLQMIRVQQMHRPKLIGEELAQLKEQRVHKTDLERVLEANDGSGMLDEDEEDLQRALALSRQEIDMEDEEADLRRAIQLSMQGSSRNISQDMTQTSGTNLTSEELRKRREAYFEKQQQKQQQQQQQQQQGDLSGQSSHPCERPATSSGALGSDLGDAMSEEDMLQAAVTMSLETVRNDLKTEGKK
Sequence of OTUB1 (Q96FW1 whole entry): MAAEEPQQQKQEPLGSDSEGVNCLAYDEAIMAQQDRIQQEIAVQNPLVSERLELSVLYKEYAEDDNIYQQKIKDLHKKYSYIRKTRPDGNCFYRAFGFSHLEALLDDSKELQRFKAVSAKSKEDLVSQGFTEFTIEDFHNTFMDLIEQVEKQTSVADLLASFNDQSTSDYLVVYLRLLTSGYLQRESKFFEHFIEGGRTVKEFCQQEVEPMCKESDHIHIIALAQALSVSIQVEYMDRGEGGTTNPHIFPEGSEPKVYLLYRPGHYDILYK

O=C(CCl)N1CCC(C(=O)N2CCCC2)CC1
inactive: ALG13 0.141 | ATXN3 -0.319 | BAP1 -0.206 | EIF3F -0.123 | EIF3H -0.0247 | FAM105A -0.324 | OTUB1 -0.0283 | OTUD4 0.178 | OTUD5 -0.137
